From PubChem
OvCa metastasis = blocks SKOV3ip1 adhesion and invasion in omental model. SKOV3ip1-GFP adhesion/invasion on 3D omental model, fluorescence. Potency, µM (doses to about 45.8 µM), inactives show at the highest dose activity change, negative = inhibition, hits mostly inhibitors. 46,000 tested, 0.1% active;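 note: potency is the fitted concentration of half-maximal effect; plate controls were DMSO wells for no effect and tomatine positive control wells for full effect; nearly all actives have a fitted effect of over 65% in size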
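qHTS, 4-pt dose (0.36-46 umol/L); SKOV3ip1-GFP, 1,200 cells/well, no FBS; primary omental fibroblast/mesothelial co-culture 48 h pre-grown; 2 h RT + 16 h 37 C; PBS wash, 4% PFA; GFP count 488/509 nm.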
p53null 32C tox = kills p53 null cells at the permissive temperature; H1299-neo p53 null cells, ATP luminescence, 24 h, 32C; Potency, µM (series often up to 46.1 µM), inactives show at the highest dose activity change, negative = cytotoxicity, actives largely listed as cytotoxic; 55,000 tested, 0.62% active;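 note: potency is the fitted concentration of half-maximal effect; 0% = DMSO only and -100% = full killing by 100 µM tamoxifen; nearly all actives have a fitted effect of over 55% in size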
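H1299-neo, 600 cells/well; overnight 37C; cpd up to 46 uM, 24 h at 32C; ATPlite luminescence after 20 min RT; normalized to DMSO (0%) and tamoxifen 100 uM (100% kill); Hill-fit AC50.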
p53null 39C tox = kills p53 null cells at the nonpermissive temperature; H1299 p53-null (neo) cells, 39C, ATPlite viability, 24 h; Potency, µM (highest dose often 46.1 µM), inactives show at the highest dose activity, negative = cell killing, actives largely listed as cytotoxic; 55,000 tested, 0.97% active; AID 904;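 note: potency is the fitted concentration of half-maximal effect; 0% = DMSO only and -100% = full killing by 100 µM tamoxifen; nearly all actives have a fitted effect of over 50% in size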
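Luminescent ATP signal reported cell survival after H1299 lines (neo, p53 null; or p53 A138V) received up to 46 uM compound and 24 hr incubation at 39C.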
pS6 MEF inh = reduces mTORC1 signaling in Tsc2 and p53 null MEF cells | Tsc2-/- p53-/- MEF, phospho-rpS6 immunofluorescence/PI, 24 h | Potency, µM (highest dose often 38.3 µM), for the others: at the highest dose activity change, negative = inhibition, actives largely listed as inhibitors | 44,000 tested, 0.78% active | AID 493208;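 note: potency is the fitted concentration of half-maximal effect; plate controls were DMSO for no effect and rapamycin for full effect; nearly all actives have a fitted effect of over 50% in size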
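Compounds act on Tsc2-/-, p53-/- fibroblasts carrying an empty vector for 24 h before fixation and dual staining for phospho-S6 and DNA (propidium iodide). Values are percentages of cells above a rapamycin-defined pS6/PI threshold.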
PMP22 txn = PMP22 gene transcription modulation; S16 Pmp22-F2sN Schwann cells, FLuc/NLuc coincidence luminescence, 24 h; Potency, µM (series often up to 57.5 µM), for the others: at the highest dose activity change, negative = inhibition, actives largely listed as inhibitors; 43,000 tested, 2% active; AID 1508649; active = clear falling dose curves in both reporters; inconclusive = both reporters move, but less clearly or upward; inactive = either reporter flat; the % is the NLuc reporter signal; note: potency is the fitted concentration of half-maximal effect; % is set by controls: 0 for no effect and ±100 for the full control effect
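S16 Schwann cells carrying FLuc/NLuc coincidence reporter in the Pmp22 3' UTR treated with compound 24 h at 37C; FLuc then NLuc luminescence read sequentially by dual-luciferase reagents.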
S16 viability = toxic to S16 Pmp22-F2sN Schwann cells. S16 Pmp22-F2sN Schwann cells viability, CellTiter-Glo, 24 h. Potency, µM (highest dose often 57.5 µM), for inactives: at the highest dose activity change, negative = cytotoxicity, most hits filed as cytotoxic. 43,000 tested, 0.48% active; note: potency is the fitted concentration of half-maximal effect; % is set by controls: 0 for no effect and ±100 for the full control effect; nearly all actives have a fitted effect of over 65% in size
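Luminescence from CellTiter-Glo, read by CCD camera after a 15 min room-temperature incubation, served as the viability signal. Reporter Schwann cells (S16 Pmp22-F2sN) had been treated with pin-transferred compounds for 24 h at 37C.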
NLuc saturating = counter-screen for PMP22 expression modulators: NanoLuc inhibition, saturating substrate; shares compounds with PMP22 txn; 690 tested, 4% active; Secreted NLuc enzyme (filtered S16 cell medium), Nano-Glo luminescence; AID 1508638; Potency, µM (series often up to 57.5 µM), for inactives: at the top dose activity change, negative = inhibition, most hits filed as inhibitors; note: potency is the fitted concentration of half-maximal effect; % is set by controls: 0 for no effect and ±100 for the full control effect
NLuc Km counter = counter-screen for PMP22 expression modulators: NanoLuc inhibition at Km; shares compounds with PMP22 txn; secreted NLuc enzyme, coelenterazine luminescence, Km conditions; Potency, µM (doses to about 57.5 µM), for the others: top-dose activity change, negative = inhibition, usual class: inhibitors; 690 tested, 5% active; AID 1508639; note: potency is the fitted concentration of half-maximal effect; % is set by controls: 0 for no effect and ±100 for the full control effect
FLuc ctr PMP22 = counter-screen for PMP22 expression modulators: firefly luciferase inhibition; shares compounds with PMP22 txn; 690 tested, under 10 active; purified P. pyralis FLuc, luminescence, 10 min; Potency, µM (doses to about 57.5 µM), for the others: at the highest dose activity, negative = inhibition, hits mostly inhibitors; note: % of control where 0% means no effect
Target sequence (P08659 whole entry, looked up): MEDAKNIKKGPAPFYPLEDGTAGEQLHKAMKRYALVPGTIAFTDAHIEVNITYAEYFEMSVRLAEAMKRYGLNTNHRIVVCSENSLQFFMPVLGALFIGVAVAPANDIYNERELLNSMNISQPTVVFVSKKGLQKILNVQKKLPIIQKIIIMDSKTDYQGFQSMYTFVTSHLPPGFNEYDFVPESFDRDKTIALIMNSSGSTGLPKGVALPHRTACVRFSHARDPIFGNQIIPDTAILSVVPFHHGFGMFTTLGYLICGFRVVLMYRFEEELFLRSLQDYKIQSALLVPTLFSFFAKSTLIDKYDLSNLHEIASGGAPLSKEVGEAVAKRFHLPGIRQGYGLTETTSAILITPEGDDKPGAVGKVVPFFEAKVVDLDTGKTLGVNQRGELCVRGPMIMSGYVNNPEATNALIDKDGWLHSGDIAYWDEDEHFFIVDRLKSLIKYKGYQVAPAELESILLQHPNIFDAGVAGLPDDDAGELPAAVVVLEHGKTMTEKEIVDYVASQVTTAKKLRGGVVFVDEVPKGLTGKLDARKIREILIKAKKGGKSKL
S16 F2sN tox cnf = confirmation of cytotoxicity in S16 Pmp22-F2sN Schwann cells (luciferase reporters placed in the Pmp22 gene). 690 tested, 7% active. shares compounds with PMP22 txn. S16 Schwann cells viability, CellTiter-Glo ATP luminescence, 24 h. AID 1508641. Potency, µM (titrated, usually from 57.5 µM), for the others: top-dose activity change, negative = viability loss, most hits filed as cytotoxic; note: potency is the fitted concentration of half-maximal effect; % is set by controls: 0 for no effect and ±100 for the full control effect
PMP22 txn cnf = PMP22 transcription modulation, confirmatory. shares compounds with PMP22 txn. S16 Schwann cells Pmp22-F2sN, dual luciferase, 24 h. Potency, µM (doses to about 57.5 µM), for the others: at the highest dose activity change, negative = inhibition, usual class: inhibitors. 690 tested, 22% active; active = clear falling dose curves in both reporters; inconclusive = both reporters move, but less clearly or upward; inactive = either reporter flat; the % is the FLuc reporter signal; note: potency is the fitted concentration of half-maximal effect
PMP22 prot conf = rat PMP22 protein level modulation, confirmatory | shares compounds with PMP22 txn | AID 1508647 | 95 tested, under 10 active | S16 Schwann cells Pmp22-HiBiT, luminescence, 48 h | Potency, µM (doses to about 27.9 µM), for the others: at the top dose activity change, negative = inhibition, actives largely listed as inhibitors
Target sequence (P25094 whole entry, looked up): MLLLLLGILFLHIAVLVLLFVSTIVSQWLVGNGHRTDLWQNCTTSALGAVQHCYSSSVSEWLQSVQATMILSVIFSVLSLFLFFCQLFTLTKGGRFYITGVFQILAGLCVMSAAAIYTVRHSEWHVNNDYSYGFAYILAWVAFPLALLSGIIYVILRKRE
Starred values were filed as active, the others as inactive; i = inactive; ? = inconclusive; nt = no result shown. This is a sample that favours compounds with a hit; in the whole collection about 3% have one here. Unless noted, calls come from the whole dose curve; as a rule, active = well fitted curve in the direction sought with a large enough effect; inconclusive = small, poorly fitted or top-dose-only effect, or another doubt; inactive = no such curve, though single readings can be large; an effect the other way counts as inactive or inconclusive.

SMILES	OvCa metastasis	p53null 32C tox	p53null 39C tox	pS6 MEF inh	PMP22 txn	S16 viability	NLuc saturating	NLuc Km counter	FLuc ctr PMP22	S16 F2sN tox cnf	PMP22 txn cnf	others
COc1ccc(C)cc1NS(=O)(=O)c1ccc(-c2cnc(C3CC3)o2)cc1	i	5%	?	0%	5.6µM*	?	-9%	?	-1%	-26%	?	PMP22 prot conf=?
COc1ccccc1CNC(=O)CSc1nnc(C)c2c(C)n(-c3ccccc3)nc12	-2%	9%	7%	0%	15µM*	?	?	4%	-3%	-1%	?	PMP22 prot conf=?
COc1ccccc1CNC(=O)C1CCCN(c2nnc(-n3c(C)ccc3C)s2)C1 (stereo not given)	103%	0%	-1%	-1%	?	1%	-12%	-8%	1%	14%	-28%
O=C(/C=C/c1cn(CC(O)CN2CCCCCC2)c2ccccc12)c1ccccc1 (stereo not given)	-12%	-9%	-21%	?	?	?	nt	nt	nt	nt	nt
COc1ccc(OC)c(Nc2c3c(nc4ccccc24)CCC3)c1	?	-22%	?	5.2µM*	8.4µM*	?	-13%	-5%	0%	-4%	1.5µM*
O=C(O)c1ccccc1C(=O)Nc1ccc(-c2ccccc2)cc1	10%	nt	nt	nt	nt	nt	nt	nt	nt	nt	nt
Cc1ccc(C(=O)Nc2ccc(C(=O)OCc3cc(=O)n4ccsc4n3)cc2)cc1	i	-1%	-1%	0%	-3%	8%	nt	nt	nt	nt	nt
CCCCOc1ccc(C(C)NC(=O)c2cccc(Nc3nc4ccccc4n4nnnc34)c2)cc1 (stereo not given)	0%	-3%	-5%	2%	5.3µM*	?	-8%	5%	-8%	27µM*	10µM*
CCN(C(=O)CN(C)S(=O)(=O)c1ccc2c(c1)n(C)c(=O)c(=O)n2C)c1cccc(C)c1	-13%	1%	4%	-23%	6.5µM*	-17%	-14%	5%	-7%	13%	-4%
O=C(CO)N1CCC(c2[nH]nc(-c3ccc(Cl)cc3)c2-c2ccncn2)CC1	-15%	nt	nt	nt	nt	nt	nt	nt	nt	nt	nt
CCOC(=O)c1c(C)oc2ccc(N(C(=O)Oc3ccccc3)S(=O)(=O)c3ccc(CC)cc3)cc12	-5%	39%	53%	-4%	?	-2%	nt	nt	nt	nt	nt
CCCC1=Nc2cc(C(=O)NC3CCCCC3)ccc2Sc2ccc(C)cc21	-8%	13%	12%	-3%	0.9µM*	-34%	-10%	3%	-8%	1%	2.9µM*	PMP22 prot conf=?
O=C(CSc1nnc2[nH]c(=O)cc(-c3ccccc3)n12)Nc1ccccc1C(F)(F)F	-7%	?	?	0%	5%	1%	nt	nt	nt	nt	nt
Cc1ccc(C)c(NC(=O)C2CCCN(S(=O)(=O)c3c(C)noc3/C=C/N(C)C)C2)c1 (stereo not given)	-17%	43%	23%	-26%	?	3%	?	?	3%	-6%	-5%
Cc1ccc(C)c(CN2C(=O)c3ccccc3S(=O)(=O)c3ccc(C(=O)NCCCN4CCCC(C)C4)cc32)c1 (stereo not given)	?	-1%	?	?	?	?	nt	nt	nt	nt	nt
CCOC1OC(=O)C[C@H]1NC(=O)[C@@H]1CCCN1C(=O)[C@@H](NC(=O)c1ccc(N)c(Cl)c1)C(C)(C)C (stereo not given in full)	-24%	nt	nt	nt	nt	nt	nt	nt	nt	nt	nt
Cc1ccc(C)c(Nc2nn3c(=O)c4ccc(C(=O)NCc5cccs5)cc4nc3s2)c1	-9%	?	-10%	?	13µM*	?	-13%	?	-1%	?	?
Cc1cc(NC(=O)C2CCCN(S(=O)(=O)c3cccc4nonc34)C2)ccc1Br (stereo not given)	i	5%	-21%	4%	18µM*	?	-1%	3%	3%	-12%	17µM*	PMP22 prot conf=30%
Cc1cn2cc(C(=O)N(C)CCO)cc(N[C@@H]3CCOc4cccc(C)c43)c2n1	3%	nt	nt	nt	nt	nt	nt	nt	nt	nt	nt
CC(O)(C#Cc1ccc2c(c1)N(c1nc(N)ncc1Cl)CC2)c1nccs1 (stereo not given)	16%	nt	nt	nt	nt	nt	nt	nt	nt	nt	nt
CCN(CC)CCOC(=O)c1ccc(NC(=O)Cn2ncc3c([nH]c4ccc(C)cc43)c2=O)cc1	9%	3%	-27%	6%	10µM*	?	-5%	-2%	4%	15µM*	13µM*
O=C(CSc1nc2c(sc3ccccc32)c(=O)n1CCCC(=O)NC1CCCC1)Nc1ccc(F)cc1	i	-8%	-4%	-1%	?	?	-13%	12%	-15%	-31%	11µM*
Cc1cc(Nc2cccc(Br)c2)n2c(nc3ccccc32)c1C#N	i	-17%	-25%	-5%	9µM*	?	-18%	?	7%	10%	?
CCc1ccccc1Nc1nn2c(=O)c3ccc(C(=O)Nc4cc(C)cc(C)c4)cc3nc2s1	1%	13%	-16%	-10%	7.3µM*	16%	-4%	?	-3%	22µM*	12µM*	PMP22 prot conf=-8%
OCCn1cc(-c2ccc3c(c2)CCC3=NO)c(-c2ccncc2)n1	12%	nt	nt	nt	nt	nt	nt	nt	nt	nt	nt
